Where “and” joins values, the source holds several entries; their conditions need not be identical. Equal values may be shown once. The panel holds about 83,000 compounds, 20% with a hit somewhere; the sample as a whole holds those more often.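 48-hour exposure, single concentration, 96-well plates; percent growth endpoint where 0 means no net growth. Active: below 10.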 Unmarked numbers belong to inactive results. Calls of active or inactive are those of the source.
These molecules were tested on HT29 colon (assay: NCI-60 one-dose screen, 48 h (100 = growth as untreated, 0 = no growth, -100 = all killed)). Details: 10 µM unless noted.
Experimental: Growth inhibition of the HT29 human tumor cell line is measured as a screen for anti-cancer activity. Cells are grown in 96 well plates and exposed to the test compound for 48 hours. Compounds are tested at a single concentration, which is 10^-5 M for most compounds. The reported endpoint is percent growth (GI% or GIPRCNT), where numbers from 0 - 100% represent growth inhibition, and numbers from -100% - 0 represent cell death. For example, a value of 40 represents 60% growth inhibition. A value of 0 means no net growth occurred over the course of the experiment. A value of -40 indicates 40% of cells at the beginning of the experiment died by the end of the experiment. A value of -100 means all cells are dead at the end of the experiment.
NCI-60 Human Tumor Cell Lines Screen was performed using the standard one-dose NCI protocol, which is described in more detail at https://dtp.cancer.gov/discovery_development/nci-60/default.htm.
Compounds with GIPRCNT values below 10 were considered active. Activity score was based on GIPRCNT using the following formula: […]
Score is 0 for GIPRCNT values of 100 or above, 50 for GIPRCNT values of 0, and 100 for GIPRCNT values of -100.
`NS(=O)(=O)c1ccc(CCn2c(-c3ccc(C(=O)O)cc3)nc(-c3ccccc3)c2-c2ccccc2)cc1` was tested, and the growth was 106%.
For `O=C(CSc1nc2ccccc2c(=O)n1-c1ccccc1)N/N=C/c1ccc(Oc2ccc(Cl)cc2)cc1`, the growth was 59.1%.
With `COc1cc(-c2nc(-c3ccccc3)[nH]c2-c2ccnc(NCCCNS(=O)(=O)c3ccc(C(F)(F)F)cc3)n2)ccc1Cl` the growth was 43.9% and 17.9%.
Molecule `CCN(CC)c1ccc(/C=N/NC(=O)c2ccc(S(N)(=O)=O)cc2)c(O)c1` has a growth of 25.4%.
For `CS(=O)(=O)c1ccc(/C(=N/N=C(N)N)c2ccc(Cl)cc2)cc1`, the growth was 92.9%.
`CNc1sc(S(=O)(=O)NC)nc1S(=O)(=O)c1ccc(C)cc1` gave a growth of 107%.
`COC(=O)c1cccc(NC2=CC(=O)C(C)=C(C)C2=O)c1` showed a growth of 110%.
In the case of `COc1ccc2c(c1)c(-c1nc(N)nnc1-c1c[nH]c3ccccc13)cn2C`, the growth is reported as 14.5%.
Work on `CN1CCN(CCCCCC(=O)Nc2nc(-c3cccc(NS(=O)(=O)c4cccc5c(N(C)C)cccc45)c3)cs2)CC1` yielded a growth of 15.8%.
Work on `CCCCN1C(=O)/C(=c2\sc3n(c2=O)C2C(NN=3)N(CC)C(=O)N2CC)c2cccc(C)c21` (stereo not given) yielded a growth of 16.5%.
With `CN1CCN(c2ccc(Nc3nc(NCCCNS(=O)(=O)c4ccccc4)c4sccc4n3)cc2)CC1` the growth was -26.7% (active).
Molecule `COc1cc2cc(Oc3ccc(NC(=O)c4cc(C(F)(F)F)cc(C(F)(F)F)c4)cc3)c(C)nc2cc1OCCN1CCOCC1` has a growth of 63.8%.
For `CN1CCN(c2ccc(Nc3nc(NCCCNS(=O)(=O)c4cccc(F)c4)c4sccc4n3)cc2)CC1`, the growth was -68.7% (active).
`CC1=C(C)C(=O)C(Nc2cccc(C(=O)OC(C)(C)C)c2)=CC1=O` showed a growth of 104%.
For `C#CCN(C)CCCOc1ccc(NC(=O)CCCCCCC(=O)NO)cc1Cl`, the growth was 10.5%.
`CCOP(=O)(OCC)OC[C@]12CCC(C)(C)CC1C1=CC[C@@H]3[C@@]4(C)CCCNC(C)(C)[C@@H]4CC[C@@]3(C)[C@]1(C)CC2` (stereo not given in full) gave a growth of 42%.
`CC1(C)CC[C@]2(C(=O)NCCCCCCN(CCCN)CCCN)CC[C@]3(C)C(=CC[C@@H]4[C@@]5(C)CC[C@H](O)C(C)(C)[C@@H]5CC[C@]43C)[C@@H]2C1` gave a growth of 110%.
In the case of `CCOC(=O)c1c(NC(=O)c2cccc(C(F)(F)F)c2)sc2c3c(ccc12)OCN(C)C3`, the growth is reported as -11.8% (active).
For `O=C1/C(=C/c2cc(F)cc(F)c2)Cc2cc3c(cc21)OCO3`, the growth was 22.1%.
Work on `Nc1nc(=O)n([C@H]2C[C@H](O)[C@@H](CO)O2)cc1C=O` yielded a growth of 101%.
With `COc1ccccc1/C=C/C(=O)c1nnn(-c2ccc(F)cc2)c1C` the growth was 4.8% (active).
Molecule `CC[C@]12C=CCN3CC[C@@]4(c5ccc(OC)cc5N(C)[C@H]4[C@@](O)(C(=O)OC)[C@@H]1OC(=O)CCN1CCc4ccccc4C1)[C@@H]32` has a growth of 99%.
`C#CCN(C)CCCOc1ccc(NCc2ccc(/C=C/C(=O)NO)cc2)cc1Cl` was tested, and the growth was 8.52% (active).
With `C[C@H]1OCC2(CCN(c3cnc(C(=O)Nc4cc(F)cc5cccnc45)cn3)CC2)[C@H]1N` the growth was 30.3%.
`COc1cc(C(=O)c2cc(C(C)=O)c3cccc(C)n23)cc(OC)c1OC` was tested, and the growth was 8.74% (active).
Work on `CC[C@H](CC[C@@H](C)[C@H]1CC[C@H]2[C@@H]3CC(=O)C4=CC(=O)/C(=C/c5ccc([N+](=O)[O-])cc5)C[C@]4(C)[C@H]3CC[C@]12C)C(C)C` yielded a growth of 104%.
With `CCC(=C(c1ccc(OCCN2CCCCCC2)cc1)c1ccc(OCCN2CCCCCC2)cc1)c1ccc(Cl)cc1` the growth was -44.7% (active).
For `O=C1[C@@H]2Cc3c([nH]c4ccccc34)[C@@H](c3ccc(Cl)cc3)N2C(=O)CN1C1CCN(Cc2c(F)cccc2F)CC1`, the growth was -10.2% (active).
With `NC1CC2(CCN(c3cnc(C(=O)Nc4cc(F)cc5cccnc45)cn3)CC2)C1` the growth was 5.06% (active).
Molecule `CCOP(=O)(OCC)OC[C@]12CCC(C)(C)C[C@H]1C1=CC[C@@H]3[C@@]4(C)CC[C@H](OP(=O)(OCC)OCC)C(C)(C)[C@@H]4CC[C@@]3(C)[C@]1(C)CC2` has a growth of 41.4%.
In the case of `Cn1cc(-c2nnc(N)nc2-c2c[nH]c3ccc(F)cc23)c2cc(Br)ccc21`, the growth is reported as 3.17% (active).
`COc1cc2oc(-c3cccc(NC(=O)c4cccc([N+](=O)[O-])c4)c3)cc(=O)c2c(OC)c1OC` showed a growth of 66.4%.
For `O=C(CSc1nc2ccccc2c(=O)n1-c1ccc(S(=O)(=O)Nc2ccc(Cl)nn2)cc1)Nc1ccc(S(=O)(=O)Nc2ccc(Cl)nn2)cc1`, the growth was 106%.
`O=C(CSc1nnc(-c2cccs2)n1-c1ccccc1)Nc1ccccc1` gave a growth of 91.1%.
With `COc1ccc(C(C)=C(c2ccc(OCCN3CCCCCC3)cc2)c2ccc(OCCN3CCCCCC3)cc2)cc1` the growth was -49.9% (active).
`O=C(/C=C/c1cccc(C(F)(F)F)c1)Nc1cccc(C(F)(F)F)c1` showed a growth of 51.5%.
For `CCNC(=O)Oc1ccc(/C(=C(/C)c2ccc(Cl)cc2)c2ccc(OCCN3CCCCCC3)cc2)cc1`, the growth was -48.4% (active).
For `Cc1[nH]c(C(=O)Nc2ccccc2OCc2cccc(C(=O)NC3CCNC3)c2)c(Cl)c1Cl` (stereo not given), the growth was -47.7% (active).
`CNC(=O)c1cc(N2CCc3cc(NC(=O)Nc4ccc(N5CCOCC5)c(C(F)(F)F)c4)ccc32)ccn1` was tested, and the growth was 28.5%.
`COc1cc2cc(Oc3ccc(NC(=O)Nc4ccc(F)c(C(F)(F)F)c4)cc3)c(C)nc2cc1OCCN(C)C` gave a growth of 66.5%.
